TDP1 cell CPT = DT40-hTDP1 cell growth loss with CPT; Potency, µM (highest dose often 46.2 µM), for the others: at the top dose activity change, negative = growth inhibition, usual class: inhibitors; 420,000 compounds, 12% hits; chicken DT40 Tdp1-/-;hTDP1 cells + 20 nM CPT, ATP luminescence, 48 h; AID 686979; note: nearly all actives have a fitted effect of over 55% in size
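Chicken DT40 Tdp1-/- cells stably complemented with human TDP1 were seeded at 400 cells/well in medium containing 20 nM camptothecin, exposed to pin-transferred compounds, and grown at 37 °C for at least 48 hr. Viability was read as ATP luminescence.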
KB-3-1 tox = kills parental KB-3-1 adenocarcinoma cells. 400,000 compounds, 1.4% hits. Potency, µM (series often up to 46.1 µM), most hits filed as cytotoxic. AID 1347075. KB-3-1 viability, CellTiter-Glo ATP luminescence, 72 h; note: nearly all actives have a fitted effect of over 60% in size
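Cytotoxicity in the drug-sensitive parental line KB-3-1 was scored as loss of CellTiter-Glo luminescence following 72 h incubation with compound. Values come from curve fitting of normalized concentration-response data.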
HT1080NT lethal = kills 2HG-producing HT-1080-NT fibrosarcoma cells. HT-1080-NT fibrosarcoma viability, CellTiter-Glo ATP luminescence, 48 h. Potency, µM (titrated, usually from 46.1 µM), for the others: at the top dose activity, negative = less viability, usual class: cytotoxic. 360,000 compounds, 1.6% hits;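 note: NT is the 2HG producing partner of a matched IDH1 knockdown line; 0% = DMSO-treated cells and -100% = media-only wells without cells; nearly all actives have a fitted effect of over 55% in size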
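HT-1080-NT; 750 cells/well; 5% FBS RPMI; 48 h compound, 37 degrees C; CellTiter-Glo luminescence; curve fitting and curve-class assignment.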
KB-V1 cytotox = KB-V1 MDR subline cytotoxicity; KB-V1 MDR cells viability, CellTiter-Glo, 72 h; Potency, µM (top dose mostly 46.1 µM), most hits filed as cytotoxic; 400,000 compounds, 3.4% hits; AID 1347076; note: nearly all actives have a fitted effect of over 60% in size
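KB-V1 cells (P-gp-expressing MDR subline of KB-3-1) in phenol-red-free DMEM with 10% FBS were exposed to library compounds over a concentration series for 72 h at 37 degrees C. Viability read by CellTiter-Glo luminescence; concentration-effect curves fitted after normalization.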
HT1080 IDH1KD tx = HT-1080 IDH1 knockdown cell toxicity (counter line); HT-1080 IDH1 knockdown viability, ATP luminescence, 48 h; Potency, µM (top dose mostly 46.1 µM), for inactives: top-dose activity, negative = toxicity, hits mostly cytotoxic; 360,000 compounds, 2% hits; AID 686971;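 note: 0% = DMSO wells and -100% = cell-free medium wells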
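Luminescent ATP read-out (CellTiter-Glo, 10 min at room temperature) after 48 h compound exposure at 37 °C gave viability of IDH1-knockdown HT-1080 cells. Activity was normalised to DMSO and cell-free wells, then fitted as concentration-response curves.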
DT40 TDP1 no CPT = qHTS for Inhibitors of human tyrosyl-DNA phosphodiesterase 1 (TDP1): qHTS in cells in absence of CPT. DT40 Tdp1-/- hTDP1 cells, no CPT, ATP luminescence, 48 h. Potency, µM (doses to about 46.2 µM), for the others: at the top dose activity change, negative = growth inhibition, most hits filed as inhibitors. 420,000 compounds, 15% hits. AID 686978, 2013; note: nearly all actives have a fitted effect of over 55% in size
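DT40 Tdp1-/-;hTDP1 cells, no CPT (DMSO vehicle only), 400 cells/well; compounds pin-transferred; ≥48 hr, 37 °C; CellTiter-Glo 30 min RT dark, luminescence read.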
Numbers without * were called inactive; i = inactive; ? = inconclusive; . = not tested or not shown. The list is not random: actives were taken first. Their share in the collection is about 19%. Calls come from the whole dose curve; as a rule, active = well fitted curve in the direction sought with a large enough effect; inconclusive = small, poorly fitted or top-dose-only effect, or another doubt; inactive = no such curve, though single readings can be large; an effect the other way counts as inactive or inconclusive. Unless noted, % is set by controls: 0 for no effect and ±100 for the full control effect; potency is the fitted concentration of half-maximal effect.

SMILES | TDP1 cell CPT | KB-3-1 tox | HT1080NT lethal | KB-V1 cytotox | HT1080 IDH1KD tx | DT40 TDP1 no CPT
O=C(CCS(=O)(=O)c1nc(-c2ccc3c(c2)OCO3)cc(C(F)(F)F)n1)Nc1ccccc1C(F)(F)F | ? | i | . | i | . | 23µM*
Cc1cccc(-c2cc3nc(C)cc(C)n3n2)c1 | 1% | i | -6% | i | -15% | ?
O=C(CNc1ccccc1Cl)Nc1cc(S(=O)(=O)N2CCOCC2)ccc1Cl | -16% | i | -4% | i | 0% | ?
CCOc1ccc(C(=O)Nc2ccc3nn(-c4ccc(OC)c(Cl)c4)nc3c2)cc1 | . | i | . | i | . | .
CCc1nc2ccccc2[nH]c1=O | -4% | i | 3% | ? | 2% | 22%
COc1ccc(/C(C)=N/N=C(N)N)c(OC)c1 | 18µM* | ? | -3% | i | -12% | -26%
CCOC(=O)C1CCCN(C(=O)c2nn(-c3ccc(OC)cc3)c(=O)c3c2c2ccccc2n3C)C1 (centres undefined) | -28% | i | . | i | . | ?
COc1cc(/C=N/N2CCN(Cc3ccc(C)cc3)CC2)cc(OC)c1O | ? | i | -6% | i | -8% | -38%
O=C(CNc1ccc(Br)cc1)Nc1ccc(S(=O)(=O)N2CCCCC2)cc1 | ? | i | -23% | i | -16% | 29µM*
O=C1/C(=C\c2cccc([N+](=O)[O-])c2O)SC(=S)N1Cc1ccccc1 | 18µM* | ? | -17% | i | 0% | 9.2µM*
CCOc1ccc(/C=N/NC(=O)C(O)c2ccccc2)c(O)c1 (centres undefined) | 4.1µM* | i | ? | i | 12µM* | ?
Cc1ccccc1CSc1nc2ccccc2c(=O)n1C | ? | ? | -3% | i | 1% | 26µM*
COc1ccc(OCC(=O)NCc2ccc3c(c2)CCN3C(=O)c2ccc(F)cc2)cc1 | -29% | i | . | i | . | ?
O=C(O)c1cccc(Nc2nc(N3CCOCC3)nc(N3CCOCC3)n2)c1 | ? | i | 3% | i | -9% | -18%
CC(=O)c1ccc2noc(-c3cccc(C)c3)c2c1 | -4% | i | -7% | i | 12% | -1%
COCCn1c(Cc2ccccc2)nnc1SC(C)C(=O)NC1CC1 (centres undefined) | 1% | i | 6% | ? | 4% | 23%
O=Cc1cc2ccccc2nc1SCc1ccc(Cl)cc1 | 1µM* | 6.5µM* | 5.2µM* | ? | 7.3µM* | 1µM*
CC1(C)OC2OC(C(=O)N/N=C/c3cc(Br)ccc3O)C3OC(C)(C)OC3C2O1 (centres undefined) | 15µM* | i | -19% | 9.2µM* | ? | 15µM*
O=C1c2oc3ccc(F)cc3c(=O)c2C(c2cccc([N+](=O)[O-])c2)N1CCCN1CCOCC1 (centres undefined) | -8% | i | . | i | . | -18%
O=C(/C=C/c1ccccc1)Nc1cccc(C(=O)N2CCCC2)c1 | ? | i | -1% | i | 4% | -20%
COc1ccc(NC(=O)C2CCCN2S(=O)(=O)c2cccc3cccnc23)c(OC)c1 (centres undefined) | ? | i | -3% | ? | -1% | ?
CCN(CC)S(=O)(=O)c1ccc2oc(SCc3ccc(F)cc3)nc2c1 | ? | ? | -15% | ? | -17% | 21µM*
Cc1cc(NC(=O)c2cccc(C)c2[N+](=O)[O-])no1 | 11% | i | -1% | i | 6% | -1%
CCc1cnc2c(c1SC(C(C)=O)C(=O)N(C)C)c(=O)n(C)c(=O)n2C (centres undefined) | 23µM* | i | . | i | . | ?
Cc1cc(=O)n2nc(N3CCC(C(=O)Nc4c(C)cccc4C)CC3)sc2n1 | 1% | i | . | i | . | -15%
SMILES | TDP1 cell CPT | KB-3-1 tox | HT1080NT lethal | KB-V1 cytotox | HT1080 IDH1KD tx | DT40 TDP1 no CPT
O=C(Nc1cc(Cl)ccc1Cl)N1CCCC1 | 21µM* | i | 18% | i | 17% | 18µM*
Cc1ccc(S(=O)(=O)Nc2ccc(Cl)cc2)cc1NC(=O)c1cc2c(s1)CCCC2 | ? | i | ? | 15µM* | ? | ?
COc1cccc(CNC(=O)c2nn(-c3ccc(C)cc3)c(=O)c3c2c2ccccc2n3C)c1 | ? | i | . | i | . | ?
CCOc1cccc(CNc2ccc(O)cc2)c1OCc1ccc(Cl)cc1 | 15µM* | i | -16% | i | -2% | ?
CCOC(=O)Cc1csc(NC(=O)/C=C/c2ccc(Br)o2)n1 | ? | i | -21% | 15µM* | -5% | ?
O=c1[nH]c(CN(CCc2ccccc2)S(=O)(=O)c2ccc(Cl)cc2)nc2ccccc12 | -4% | i | -6% | 3.3µM* | -18% | ?
CC(C)n1cc(NC(=O)c2cc(-c3ccccc3)on2)cn1 | 5.2µM* | ? | 16µM* | 4.1µM* | 8.2µM* | 3.7µM*
COc1ccccc1C(=O)Nc1nnc([C@H]2C[C@H](O)[C@@H](CO)O2)s1 | 6% | i | 13% | i | ? | 5%
CCOC(=O)N1CCN(C(=O)CN(c2ccc(Cl)c(C(F)(F)F)c2)S(C)(=O)=O)CC1 | -1% | i | -2% | 23µM* | -1% | -25%
CSCCC(c1nc2ccccc2[nH]1)n1c(=O)c(-c2ccco2)nc2ccccc21 (centres undefined) | 12µM* | i | -8% | ? | -3% | 23µM*
O=c1c(-c2cc(-c3ccccc3)nc3c2COc2ccc(Cl)cc2-3)coc2ccccc12 | 1% | i | . | ? | . | -8%
Cc1ccc(C)c(N2CCN(S(=O)(=O)c3cc4c(cc3Cl)NC(=O)CO4)CC2)c1 | 0% | ? | 11% | i | 1% | -7%
CCOC(=O)[C@]12CCCC=C1N(Cc1ccc3c(c1)OCO3)C(=O)[C@H](CC(=O)NCC1CCCCC1)C2 | ? | i | ? | i | ? | ?
Cc1nc2ccccc2n1C1CCN(CC(=O)Nc2ccccc2Br)CC1 | ? | ? | ? | i | ? | 13µM*
c1ccc(-c2ccc(OCCCNC3CCCC3)cc2)cc1 | 15µM* | ? | 15µM* | i | 18µM* | ?

Source: PubChem
